Measured values reported in PubChem BioAssay (NCI).
Several values for one entry are separate records, joined by “and”; a condition that tells them apart may be missing. Equal values may be shown once. About 83,000 compounds went through this panel and 20% of them were active in at least one assay; those are over-represented in the sample as a whole.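 48-hour exposure, single concentration, 96-well plates; percent growth endpoint where 0 means no net growth. Active: below 10.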 Activity calls are given as the source filed them.

Key:
Experiment in all cases: NCI-60 one-dose screen, 48 h (100 = growth as untreated, 0 = no growth, -100 = all killed)
Conditions in all cases: 10 µM unless noted
SK-MEL-2 melanoma = test system: SK-MEL-2 melanoma
EKVX NSCLC = test system: EKVX NSCLC
SN12C renal = test system: SN12C renal
UO-31 renal = test system: UO-31 renal
ACHN renal = test system: ACHN renal
CAKI-1 renal = test system: CAKI-1 renal
A498 renal = test system: A498 renal
CCRF-CEM leukemia = test system: CCRF-CEM leukemia
MOLT-4 leukemia = test system: MOLT-4 leukemia
TK-10 renal = test system: TK-10 renal

Row | SMILES | growth (SK-MEL-2 melanoma) | growth (EKVX NSCLC) | growth (SN12C renal) | growth (UO-31 renal) | growth (ACHN renal) | growth (CAKI-1 renal) | growth (A498 renal) | growth (CCRF-CEM leukemia) | growth (MOLT-4 leukemia) | growth (TK-10 renal)
1 | Cc1c(Cl)c(C)c(Cc2c(C)c(Cl)c(C)c(Cl)c2O)c(O)c1Cl | 1.72% (active) | 3.88% (active) | 8.8% (active) | 7.71% (active) | 3.3% (active) | 4.14% (active) | -21.6% (active) | 26.5% (inactive) | 16.5% (inactive) | –
2 | O=C(O)C1CSCN1 (stereo not drawn) | 110% (inactive) and 84.4% (inactive) | 102% (inactive) and 101% (inactive) | 100% (inactive) | 81.3% (inactive) and 88.6% (inactive) | 101% (inactive) and 97.9% (inactive) | 92.9% (inactive) and 91.4% (inactive) | 113% (inactive) and 103% (inactive) | 100% (inactive) and 121% (inactive) | 75.9% (inactive) and 106% (inactive) | –
3 | CC(=O)c1cc2ccccc2o1 | 97.9% (inactive) | 106% (inactive) | 101% (inactive) | 99.6% (inactive) | 101% (inactive) | 99.6% (inactive) | 104% (inactive) | 106% (inactive) | 99.7% (inactive) | –
4 | COc1ccc(COC=O)cc1 | 108% (inactive) | 109% (inactive) | 101% (inactive) | – | – | 102% (inactive) | 105% (inactive) | 103% (inactive) | 102% (inactive) | 103% (inactive)
5 | Cc1cc(Cl)nc(Nc2ccccc2)n1 | 106% (inactive) | 93.8% (inactive) | 96.1% (inactive) | – | 98.9% (inactive) | 78.7% (inactive) | 93.3% (inactive) | 99.3% (inactive) | 94.8% (inactive) | 94.4% (inactive)
6 | N#Cc1c[nH]n2ccnc12 | 105% (inactive) | 90.3% (inactive) | 99.8% (inactive) | 94.7% (inactive) | 112% (inactive) | 104% (inactive) | 117% (inactive) | – | 109% (inactive) | –
7 | CC(CN(C)C)CN1c2ccccc2Sc2ccccc21 (stereo not drawn) | 91.3% (inactive) and 103% (inactive) | 83% (inactive) and 104% (inactive) and 73.8% (inactive) | 65% (inactive) and 85.2% (inactive) and 80.5% (inactive) | – | 76.1% (inactive) and 92.2% (inactive) and 85.9% (inactive) | 62.3% (inactive) and 69.6% (inactive) | 108% (inactive) and 95% (inactive) and 82.6% (inactive) | 82.1% (inactive) and 85.3% (inactive) and 77.6% (inactive) | 75.7% (inactive) and 100% (inactive) and 76.7% (inactive) | 82.6% (inactive) and 76.6% (inactive) and 81.6% (inactive)
8 | O=C1C(=O)c2ccccc2C(O)=C1CC=C(Cl)Cl | 89.2% (inactive) and 77.8% (inactive) | 75.8% (inactive) | 68.8% (inactive) and 66.9% (inactive) | – | 52.6% (inactive) and 65% (inactive) | 39.4% (inactive) and 30.8% (inactive) | 81% (inactive) and 82.9% (inactive) | 44% (inactive) and 39.3% (inactive) | 20.5% (inactive) and 23.4% (inactive) | 75.8% (inactive) and 69.5% (inactive)
9 | CCOP(C)(=O)/C(Cc1ccc(OC)c(OC)c1)=N\O (stereo not drawn) | 111% (inactive) | 98.3% (inactive) | 103% (inactive) | – | 106% (inactive) | 103% (inactive) | 104% (inactive) | 110% (inactive) | 112% (inactive) | 107% (inactive)
10 | O=COCCCc1ccccc1 | 101% (inactive) | – | 105% (inactive) | – | 110% (inactive) | 106% (inactive) | 83.2% (inactive) | 108% (inactive) | 113% (inactive) | 92.8% (inactive)
11 | CCCCCCCCCCCCCCCCC(=O)O | 103% (inactive) | 106% (inactive) | 103% (inactive) | – | – | 104% (inactive) | 115% (inactive) | – | 95% (inactive) | –
12 | CCc1ccc(OC(=O)CCl)cc1 | 99.9% (inactive) | – | 106% (inactive) | – | 102% (inactive) | 101% (inactive) | 88.3% (inactive) | 104% (inactive) | 102% (inactive) | 101% (inactive)
13 | CCCCCc1cc[n+](CC(=O)c2ccccc2)cc1 | 101% (inactive) and 104% (inactive) | – | 99.8% (inactive) and 103% (inactive) | 85.6% (inactive) and 91.3% (inactive) | 102% (inactive) | 98.7% (inactive) | 87.5% (inactive) and 85.7% (inactive) | 92.2% (inactive) and 99.4% (inactive) | 104% (inactive) and 109% (inactive) | 120% (inactive) and 101% (inactive)
14 | O=[N+]([O-])c1ccc(N2CCN=N2)cc1 | 92.2% (inactive) | – | 88.9% (inactive) | 64.3% (inactive) | 64.9% (inactive) | 79.4% (inactive) | 72.3% (inactive) | 91.2% (inactive) | 90.8% (inactive) | 85.5% (inactive)
15 | CCN(C)c1ccccc1 | 104% (inactive) | – | 96.7% (inactive) | 72.6% (inactive) | 103% (inactive) | 90.8% (inactive) | 99.6% (inactive) | – | 88.2% (inactive) | 107% (inactive)
16 | COc1cc([C@@H]2c3cc4c(cc3[C@H](O)[C@H]3COC(=O)[C@@H]23)OCO4)cc(OC)c1OC | -23.7% (active) | – | 20.6% (inactive) and 33% (inactive) | 23.3% (inactive) and 36.9% (inactive) | 25.2% (inactive) and 31.8% (inactive) | 22.9% (inactive) and 8.72% (active) | -5.77% (active) and -29.6% (active) | – | 13.5% (inactive) and 4.58% (active) | 21.1% (inactive) and 69.2% (inactive)
17 | O=[N+]([O-])c1ccc(NC(c2ccccc2)c2ccc3cccnc3c2O)cc1 (stereo not drawn) | 36.3% (inactive) | – | 14.8% (inactive) | -2.13% (active) | 15.8% (inactive) | 2.88% (active) | 55.8% (inactive) | – | 9.81% (active) | –
18 | COCCCNC1=C(C#N)C(=O)NC(c2cccs2)S1 (stereo not drawn) | 119% (inactive) | – | 93% (inactive) | 76.3% (inactive) | 97.5% (inactive) | 92.7% (inactive) | 133% (inactive) | 114% (inactive) | 172% (inactive) | –
19 | O=C(O)C#Cc1ccc(Cl)cc1 | 98.4% (inactive) | – | 98.4% (inactive) | 95.6% (inactive) | 103% (inactive) | 95.4% (inactive) | 73.1% (inactive) | 103% (inactive) | 87.5% (inactive) | 109% (inactive)
20 | CC(=O)Oc1ccc(C2(c3ccc(OC(C)=O)cc3)C(=O)Nc3ccccc32)cc1 | 90.4% (inactive) and 80.7% (inactive) | – | 17.7% (inactive) and 16% (inactive) | 81.9% (inactive) and 85.4% (inactive) | – | 68.2% (inactive) and 77.4% (inactive) | 107% (inactive) and 111% (inactive) | 97.9% (inactive) and 86.7% (inactive) | 71.4% (inactive) and 97.6% (inactive) | 18.3% (inactive) and 35.6% (inactive)
21 | CCOC(=O)c1ccc(N2C(=O)C(Cl)(c3ccccc3)C2c2ccco2)cc1 (stereo not drawn) | 98.7% (inactive) | – | 95% (inactive) | – | 91.9% (inactive) | 71.7% (inactive) | 88.8% (inactive) | 62.3% (inactive) | 59.9% (inactive) | –
22 | O=C1C=CC(n2cc(F)c(=O)[nH]c2=O)O1 (stereo not drawn) | 109% (inactive) | 93.3% (inactive) | 64.4% (inactive) | – | – | 46.5% (inactive) | 79.5% (inactive) | – | 54.4% (inactive) | 75.7% (inactive)
23 | C/C(=C\c1ccccc1)C(O)C(=O)c1nc2ccc([N+](=O)[O-])cc2[nH]c1=O (stereo not drawn) | 93.6% (inactive) | – | 90% (inactive) | 74.4% (inactive) | 81% (inactive) | 96% (inactive) | 110% (inactive) | – | 91% (inactive) | 109% (inactive)
24 | COc1cc(NCCCCCNC(C)C)c2ncccc2c1 | 93.1% (inactive) and 66.7% (inactive) | – | 93.5% (inactive) and 83.6% (inactive) | 59.7% (inactive) and 45.4% (inactive) | 100% (inactive) and 90.5% (inactive) | 91.6% (inactive) and 92.5% (inactive) | 77.2% (inactive) | 106% (inactive) and 117% (inactive) | 104% (inactive) and 88% (inactive) | 91.9% (inactive) and 90.1% (inactive)
25 | Nc1nc(N)c2cc(S(=O)(=O)c3ccccc3)ccc2n1 | 80.2% (inactive) and 126% (inactive) | 47.4% (inactive) and 51.2% (inactive) | 29.2% (inactive) and 41.4% (inactive) | – | 24% (inactive) and 29.6% (inactive) | 21.3% (inactive) and 22.4% (inactive) | 57.2% (inactive) and 94.4% (inactive) | 37.9% (inactive) and 29.7% (inactive) | 32.8% (inactive) and 49.8% (inactive) | –
26 | COc1ccc(/C=N/Nc2nc3ccccc3s2)cc1 | 117% (inactive) | – | 89% (inactive) | 62.6% (inactive) | 90.6% (inactive) | 79.9% (inactive) | 115% (inactive) | 34.7% (inactive) | 85.8% (inactive) | –
27 | COc1ccc(CCl)c(C)c1OC | 104% (inactive) | – | 98.2% (inactive) | 89.7% (inactive) | 110% (inactive) | 101% (inactive) | 89.5% (inactive) | 97.3% (inactive) | 104% (inactive) | 102% (inactive)
